# About 7,900 targets were measured; listed, in parts, are those with a hit and a random draw of the rest. About 0.6% of all pairs of compound and target were hits.
# What was measured:
# Test in all cases: log2 fold change, soluble protein after heating vs DMSO (PISA); higher = thermal stabilisation; K562 cells, 10 uM, 30 min; active = over 0.2 and 3.5 SD of the protein, either way, in both replicates (recomputed)
# [1] = compound: CS(=O)(=O)c1ccc(-c2cnc(N)c(C(=O)Nc3ccccc3)n2)cc1
# How it was run: (§1)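 K562 cells at 2×10^6 cells/mL were given 10 μM compound for 30 min. Aliquots then went through 3 min of heating across 48°C-58°C, were pooled, and were extracted in PBS with 0.5% NP-40 at 4°C, and the supernatant after 21,000xg for 90 min was quantified by TMTpro 16plex LC-MS/MS with channel sums equalised. Thermal stability relative to control samples, from duplicates, is given as log2 fold change.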
# crizotinib = compound: C[C@@H](Oc1cc(-c2cnn(C3CCNCC3)c2)cnc1N)c1c(Cl)ccc(F)c1Cl [crizotinib]
# How it was run: as §1
# [2] = compound: C[C@@H]1COCCN1C2=NC(=NC(=C2)C3(CC3)S(=O)(=O)C)C4=C5C=CNC5=CC=C4
# How it was run: as §1
# [3] = compound: C[C@H](C1=CC=C(C=C1)C(=O)NC2=C3C=CNC3=NC=C2)N
# How it was run: as §1
# duvelisib = compound: C[C@H](Nc1ncnc2nc[nH]c12)c1cc2cccc(Cl)c2c(=O)n1-c1ccccc1 [duvelisib]
# How it was run: as §1
# gandotinib = compound: Cc1cc(Nc2cc(CN3CCOCC3)c3nc(C)c(Cc4ccc(Cl)cc4F)n3n2)n[nH]1 [gandotinib]
# How it was run: as §1
# tozasertib = compound: Cc1cc(Nc2cc(N3CCN(C)CC3)nc(Sc3ccc(NC(=O)C4CC4)cc3)n2)n[nH]1 [tozasertib]
# How it was run: as §1
# [4] = compound: Cc1cc(SCc2sc(-c3ccc(C(F)(F)F)cc3)nc2C)ccc1OCC(=O)O
# How it was run: as §1
# doramapimod = compound: Cc1ccc(-n2nc(C(C)(C)C)cc2NC(=O)Nc2ccc(OCCN3CCOCC3)c3ccccc23)cc1 [doramapimod]
# How it was run: as §1
# bafetinib = compound: Cc1ccc(NC(=O)c2ccc(CN3CC[C@H](N(C)C)C3)c(C(F)(F)F)c2)cc1Nc1nccc(-c2cncnc2)n1 [bafetinib]
# How it was run: as §1
# [5] = compound: Cc1cccc(CC(=O)N2CCc3c2ccc(-c2cn(C)c4ncnc(N)c24)c3F)n1
# How it was run: as §1
# nilotinib = compound: Cc1cn(-c2cc(NC(=O)c3ccc(C)c(Nc4nccc(-c5cccnc5)n4)c3)cc(C(F)(F)F)c2)cn1 [nilotinib]
# How it was run: as §1
# [6] = compound: Cc1nc(Nc2n[nH]c3c2CN(C(=O)N[C@H](CN(C)C)c2ccccc2)C3(C)C)c2sccc2n1
# How it was run: as §1
# dasatinib = compound: Cc1nc(Nc2ncc(C(=O)Nc3c(C)cccc3Cl)s2)cc(N2CCN(CCO)CC2)n1 [dasatinib]
# How it was run: as §1
# [7] = compound: Cc1ncc(-c2ccnc(Nc3ccc(S(C)(=O)=O)cc3)n2)n1C(C)C
# How it was run: as §1
# [8] = compound: Cn1cc(-c2ccc3c(c2)CCN3C(=O)Cc2cccc(C(F)(F)F)c2)c2c(N)ncnc21
# How it was run: as §1
# tipifarnib = compound: Cn1cncc1[C@@](N)(c1ccc(Cl)cc1)c1ccc2c(c1)c(-c1cccc(Cl)c1)cc(=O)n2C [tipifarnib]
# How it was run: as §1
# mubritinib = compound: FC(F)(F)c1ccc(/C=C/c2nc(COc3ccc(CCCCn4ccnn4)cc3)co2)cc1 [mubritinib]
# How it was run: as §1
# ispinesib = compound: Cc1ccc(C(=O)N(CCCN)[C@@H](c2nc3cc(Cl)ccc3c(=O)n2Cc2ccccc2)C(C)C)cc1 [ispinesib]
# How it was run: as §1
# [9] = compound: Cn1cc(-c2ccc3nnc(C(F)(F)c4ccc5ncccc5c4)n3n2)cn1
# How it was run: as §1
# Chain of UniProt Q96LB3 (Q96LB3 whole entry, looked up): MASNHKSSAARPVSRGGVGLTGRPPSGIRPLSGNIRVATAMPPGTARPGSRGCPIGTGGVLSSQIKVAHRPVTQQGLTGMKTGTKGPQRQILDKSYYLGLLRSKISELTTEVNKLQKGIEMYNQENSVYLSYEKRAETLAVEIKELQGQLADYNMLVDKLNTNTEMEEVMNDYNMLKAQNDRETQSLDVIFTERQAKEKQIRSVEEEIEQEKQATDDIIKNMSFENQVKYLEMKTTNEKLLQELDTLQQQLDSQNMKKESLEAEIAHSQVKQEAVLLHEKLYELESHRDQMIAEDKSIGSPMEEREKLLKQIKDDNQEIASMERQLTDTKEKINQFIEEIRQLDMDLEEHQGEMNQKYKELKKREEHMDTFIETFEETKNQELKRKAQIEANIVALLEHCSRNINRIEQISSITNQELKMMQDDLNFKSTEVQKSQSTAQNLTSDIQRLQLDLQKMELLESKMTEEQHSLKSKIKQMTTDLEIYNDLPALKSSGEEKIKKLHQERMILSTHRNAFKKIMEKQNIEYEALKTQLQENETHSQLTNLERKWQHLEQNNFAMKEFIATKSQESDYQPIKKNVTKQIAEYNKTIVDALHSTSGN
# Chain of UniProt Q96HJ9 (Q96HJ9 whole entry, looked up): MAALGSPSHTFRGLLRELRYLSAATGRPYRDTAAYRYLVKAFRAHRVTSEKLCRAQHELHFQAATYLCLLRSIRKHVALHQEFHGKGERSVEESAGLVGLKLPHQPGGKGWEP
# Chain of UniProt Q9BYC5 (Q9BYC5 whole entry, looked up): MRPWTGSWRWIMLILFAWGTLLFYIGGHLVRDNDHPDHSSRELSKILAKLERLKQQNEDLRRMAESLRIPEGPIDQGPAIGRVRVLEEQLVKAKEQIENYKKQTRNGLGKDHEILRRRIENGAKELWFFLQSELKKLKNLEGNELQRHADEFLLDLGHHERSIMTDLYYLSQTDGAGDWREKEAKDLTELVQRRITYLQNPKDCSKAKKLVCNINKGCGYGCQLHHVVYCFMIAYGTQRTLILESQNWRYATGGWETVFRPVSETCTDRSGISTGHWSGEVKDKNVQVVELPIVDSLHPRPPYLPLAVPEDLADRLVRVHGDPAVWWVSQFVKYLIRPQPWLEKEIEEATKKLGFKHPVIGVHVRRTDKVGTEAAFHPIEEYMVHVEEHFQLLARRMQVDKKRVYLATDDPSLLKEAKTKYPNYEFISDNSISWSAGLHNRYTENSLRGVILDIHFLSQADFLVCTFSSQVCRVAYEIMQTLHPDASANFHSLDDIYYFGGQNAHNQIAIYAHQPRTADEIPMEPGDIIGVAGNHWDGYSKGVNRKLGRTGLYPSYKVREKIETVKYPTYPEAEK
# Chain of UniProt Q53FT3 (Q53FT3 whole entry, looked up): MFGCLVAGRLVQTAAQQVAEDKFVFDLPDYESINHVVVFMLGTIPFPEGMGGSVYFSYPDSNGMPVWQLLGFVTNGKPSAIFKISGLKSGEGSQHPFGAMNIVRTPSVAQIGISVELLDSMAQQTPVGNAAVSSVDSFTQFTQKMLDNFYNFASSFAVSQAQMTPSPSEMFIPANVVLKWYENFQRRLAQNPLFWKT
# Chain of UniProt Q92664 (Q92664 whole entry, looked up): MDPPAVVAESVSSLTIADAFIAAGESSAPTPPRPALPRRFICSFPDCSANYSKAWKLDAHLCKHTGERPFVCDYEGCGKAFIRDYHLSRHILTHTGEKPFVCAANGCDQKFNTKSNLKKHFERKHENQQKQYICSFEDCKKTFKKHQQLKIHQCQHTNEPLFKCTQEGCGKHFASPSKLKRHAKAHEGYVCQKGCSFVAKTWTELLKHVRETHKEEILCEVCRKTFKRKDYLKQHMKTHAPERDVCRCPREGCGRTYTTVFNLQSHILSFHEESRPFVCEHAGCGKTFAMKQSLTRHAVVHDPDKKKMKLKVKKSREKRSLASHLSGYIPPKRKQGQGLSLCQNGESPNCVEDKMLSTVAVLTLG
# Chain of UniProt P52597 (P52597 whole entry, looked up): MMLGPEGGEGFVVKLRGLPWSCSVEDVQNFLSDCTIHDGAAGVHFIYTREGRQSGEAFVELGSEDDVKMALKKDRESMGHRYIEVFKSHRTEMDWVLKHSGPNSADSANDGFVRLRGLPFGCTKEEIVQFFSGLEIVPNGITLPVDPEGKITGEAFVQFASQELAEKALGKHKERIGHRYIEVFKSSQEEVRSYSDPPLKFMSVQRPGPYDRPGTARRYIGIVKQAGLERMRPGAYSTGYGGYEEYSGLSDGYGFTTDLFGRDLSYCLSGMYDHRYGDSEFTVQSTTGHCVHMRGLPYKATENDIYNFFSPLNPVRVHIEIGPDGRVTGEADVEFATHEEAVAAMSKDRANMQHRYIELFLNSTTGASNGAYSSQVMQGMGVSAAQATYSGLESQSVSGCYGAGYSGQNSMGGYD
# Chain of UniProt O43824 (O43824 whole entry, looked up): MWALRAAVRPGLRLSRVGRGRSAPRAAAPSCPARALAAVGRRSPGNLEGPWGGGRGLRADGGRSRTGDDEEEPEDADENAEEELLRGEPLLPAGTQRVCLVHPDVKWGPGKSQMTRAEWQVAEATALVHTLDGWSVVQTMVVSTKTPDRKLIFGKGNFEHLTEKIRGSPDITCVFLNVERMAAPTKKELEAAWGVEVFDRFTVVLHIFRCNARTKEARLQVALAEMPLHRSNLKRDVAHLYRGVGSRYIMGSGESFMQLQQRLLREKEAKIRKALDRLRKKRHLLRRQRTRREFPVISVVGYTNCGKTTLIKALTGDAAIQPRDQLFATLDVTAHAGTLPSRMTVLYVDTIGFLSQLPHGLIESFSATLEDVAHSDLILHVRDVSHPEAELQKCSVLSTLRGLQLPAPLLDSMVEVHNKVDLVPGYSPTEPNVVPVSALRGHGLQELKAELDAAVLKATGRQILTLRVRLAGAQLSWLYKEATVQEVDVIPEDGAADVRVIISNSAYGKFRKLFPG
# Chain of UniProt Q96SL8 (Q96SL8 whole entry, looked up): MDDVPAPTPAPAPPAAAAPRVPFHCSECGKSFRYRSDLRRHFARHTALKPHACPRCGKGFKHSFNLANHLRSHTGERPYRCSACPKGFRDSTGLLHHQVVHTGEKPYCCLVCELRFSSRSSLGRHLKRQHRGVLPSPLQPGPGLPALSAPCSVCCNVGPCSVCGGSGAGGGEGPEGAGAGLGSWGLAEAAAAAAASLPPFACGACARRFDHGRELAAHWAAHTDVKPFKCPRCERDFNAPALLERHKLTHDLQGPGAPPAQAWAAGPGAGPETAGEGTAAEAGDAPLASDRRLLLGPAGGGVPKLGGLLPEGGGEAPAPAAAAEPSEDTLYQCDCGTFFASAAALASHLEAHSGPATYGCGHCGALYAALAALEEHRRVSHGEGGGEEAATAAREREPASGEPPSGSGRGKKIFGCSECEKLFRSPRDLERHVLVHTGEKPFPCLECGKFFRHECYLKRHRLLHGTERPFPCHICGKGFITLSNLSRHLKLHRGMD
# Chain of UniProt Q9H4G4 (Q9H4G4 whole entry, looked up): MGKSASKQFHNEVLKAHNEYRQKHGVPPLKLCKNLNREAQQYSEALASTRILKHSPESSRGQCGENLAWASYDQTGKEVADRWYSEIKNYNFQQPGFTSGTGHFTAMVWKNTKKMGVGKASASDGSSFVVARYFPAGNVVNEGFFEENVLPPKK
# Chain of UniProt Q49A26 (Q49A26 whole entry, looked up): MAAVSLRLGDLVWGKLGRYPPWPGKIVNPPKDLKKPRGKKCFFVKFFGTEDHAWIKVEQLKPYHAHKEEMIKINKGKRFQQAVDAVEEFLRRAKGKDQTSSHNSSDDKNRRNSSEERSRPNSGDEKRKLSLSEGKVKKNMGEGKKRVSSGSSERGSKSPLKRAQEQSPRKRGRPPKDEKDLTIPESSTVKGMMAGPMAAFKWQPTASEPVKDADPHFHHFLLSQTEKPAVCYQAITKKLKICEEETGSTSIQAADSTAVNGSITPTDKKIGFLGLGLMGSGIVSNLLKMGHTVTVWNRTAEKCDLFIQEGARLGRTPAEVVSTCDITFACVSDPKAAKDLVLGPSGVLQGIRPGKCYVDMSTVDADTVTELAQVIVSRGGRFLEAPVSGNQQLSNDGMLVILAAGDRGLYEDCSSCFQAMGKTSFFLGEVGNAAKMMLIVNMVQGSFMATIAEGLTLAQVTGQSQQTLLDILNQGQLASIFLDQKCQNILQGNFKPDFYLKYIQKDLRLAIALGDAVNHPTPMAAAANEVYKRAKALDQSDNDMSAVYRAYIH
# Chain of UniProt Q9NRD1 (Q9NRD1 whole entry, looked up): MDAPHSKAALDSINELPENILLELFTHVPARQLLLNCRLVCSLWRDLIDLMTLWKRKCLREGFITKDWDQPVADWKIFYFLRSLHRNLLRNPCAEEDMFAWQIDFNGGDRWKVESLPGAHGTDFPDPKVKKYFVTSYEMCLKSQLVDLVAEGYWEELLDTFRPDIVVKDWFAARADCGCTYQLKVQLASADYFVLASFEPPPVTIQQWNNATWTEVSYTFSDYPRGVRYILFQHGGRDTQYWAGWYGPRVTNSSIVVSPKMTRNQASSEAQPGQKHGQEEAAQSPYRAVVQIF
# Chain of UniProt P46976 (P46976 whole entry, looked up): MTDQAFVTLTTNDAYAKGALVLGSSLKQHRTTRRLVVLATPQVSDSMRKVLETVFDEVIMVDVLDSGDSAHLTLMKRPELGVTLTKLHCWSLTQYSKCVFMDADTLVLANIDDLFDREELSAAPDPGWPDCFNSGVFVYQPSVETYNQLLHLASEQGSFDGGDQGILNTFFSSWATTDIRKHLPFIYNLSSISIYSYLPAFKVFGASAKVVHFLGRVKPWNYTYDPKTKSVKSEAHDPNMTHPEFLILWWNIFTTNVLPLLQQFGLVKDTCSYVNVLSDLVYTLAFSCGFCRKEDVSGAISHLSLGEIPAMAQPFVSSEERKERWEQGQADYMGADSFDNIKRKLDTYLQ
# Chain of UniProt Q03014 (Q03014 whole entry, looked up): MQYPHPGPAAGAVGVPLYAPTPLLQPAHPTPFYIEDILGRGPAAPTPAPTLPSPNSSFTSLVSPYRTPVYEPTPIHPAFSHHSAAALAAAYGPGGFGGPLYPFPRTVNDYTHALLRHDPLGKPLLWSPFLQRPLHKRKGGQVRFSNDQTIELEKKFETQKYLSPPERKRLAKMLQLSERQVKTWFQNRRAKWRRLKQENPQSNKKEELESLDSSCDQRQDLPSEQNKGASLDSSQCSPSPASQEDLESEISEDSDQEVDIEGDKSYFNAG
Target,log2 fold change [1],log2 fold change (crizotinib),log2 fold change [2],log2 fold change [3],log2 fold change (duvelisib),log2 fold change (gandotinib),log2 fold change (tozasertib),log2 fold change [4],log2 fold change (doramapimod),log2 fold change (bafetinib),log2 fold change [5],log2 fold change (nilotinib),log2 fold change [6],log2 fold change (dasatinib),log2 fold change [7],log2 fold change [8],log2 fold change (tipifarnib),log2 fold change (mubritinib),log2 fold change (ispinesib),log2 fold change [9]
GTF3A (UniProt Q92664),-0.002 (inactive),-0.145 (inactive),0.015 (inactive),0.078 (inactive),0.019 (inactive),0.023 (inactive),-0.025 (inactive),0.023 (inactive),-0.001 (inactive),-0.113 (inactive),-0.026 (inactive),0.042 (inactive),-0.219 (inactive),-0.137 (inactive),-0.031 (inactive),0.023 (inactive),-0.12 (inactive),0.06 (inactive),–,–
FUT8 (UniProt Q9BYC5),0.018 (inactive),-0.235 (inactive),0.077 (inactive),-0.011 (inactive),-0.007 (inactive),0.034 (inactive),-0.14 (inactive),0.178 (inactive),-0.017 (inactive),-0.062 (inactive),-0.042 (inactive),-0.008 (inactive),0.006 (inactive),0.031 (inactive),0.054 (inactive),-0.276 (inactive),–,-0.037 (inactive),-0.148 (inactive),0.022 (inactive)
IFT74 (UniProt Q96LB3),0.21 (inactive),-0.04 (inactive),0.014 (inactive),0.088 (inactive),0.068 (inactive),-0.02 (inactive),-0.136 (inactive),-0.094 (inactive),0.095 (inactive),-0.095 (inactive),0.015 (inactive),0.166 (inactive),0.063 (inactive),0.057 (inactive),0.008 (inactive),0.015 (inactive),-0.052 (inactive),0.186 (inactive),-0.133 (inactive),-0.053 (inactive)
GTPBP6 (UniProt O43824),-0.002 (inactive),0.012 (inactive),0.197 (inactive),-0.066 (inactive),-0.002 (inactive),0.003 (inactive),0.087 (inactive),-0.006 (inactive),0.06 (inactive),-0.706 (active),-0.072 (inactive),0.13 (inactive),0.069 (inactive),0.028 (inactive),-0.042 (inactive),0.057 (inactive),–,0.058 (inactive),0.076 (inactive),0.042 (inactive)
FMC1 (UniProt Q96HJ9),0.021 (inactive),0.195 (inactive),-0.157 (inactive),0.082 (inactive),-0.046 (inactive),0.024 (inactive),-0.058 (inactive),-0.018 (inactive),-0.137 (inactive),-0.128 (inactive),-0.026 (inactive),0.009 (inactive),0.045 (inactive),0.006 (inactive),-0.012 (inactive),-0.006 (inactive),0.035 (inactive),0.016 (inactive),-0.314 (inactive),0.009 (inactive)
FIZ1 (UniProt Q96SL8),-0.05 (inactive),0.018 (inactive),-0.354 (inactive),0.074 (inactive),-0.251 (inactive),0.024 (inactive),–,0.017 (inactive),0.044 (inactive),–,-0.092 (inactive),-0.09 (inactive),0.065 (inactive),-0.026 (inactive),-0.213 (inactive),-0.137 (inactive),–,-0.191 (inactive),–,–
FBXO6 (UniProt Q9NRD1),0.035 (inactive),0.475 (active),0.052 (inactive),-0.082 (inactive),0.04 (inactive),0.088 (inactive),0.036 (inactive),0.036 (inactive),-0.049 (inactive),0.442 (active),0.015 (inactive),-0.118 (inactive),-0.004 (inactive),-0.202 (inactive),0.044 (inactive),0.047 (inactive),-0.021 (inactive),-0.038 (inactive),0.39 (active),-0.021 (inactive)
GLYR1 (UniProt Q49A26),0.033 (inactive),0.008 (inactive),-0.125 (inactive),0.075 (inactive),-0.179 (inactive),0.016 (inactive),-0.18 (inactive),-0.06 (inactive),0.117 (inactive),0.109 (inactive),-0.015 (inactive),0.082 (inactive),0.068 (inactive),0.067 (inactive),-0.004 (inactive),-0.004 (inactive),0.054 (inactive),0.024 (inactive),-0.132 (inactive),-0.01 (inactive)
GLIPR2 (UniProt Q9H4G4),0.034 (inactive),-0.243 (inactive),-0.018 (inactive),-0.064 (inactive),0.1 (inactive),0.157 (inactive),-0.062 (inactive),0.007 (inactive),-0.01 (inactive),-0.101 (inactive),-0.024 (inactive),–,–,-0.059 (inactive),–,0.031 (inactive),0.019 (inactive),0.054 (inactive),-0.459 (active),0.087 (inactive)
HHEX (UniProt Q03014),-0.014 (inactive),-0.027 (inactive),-0.104 (inactive),0.49 (inactive),-0.072 (inactive),-0.042 (inactive),-0.019 (inactive),0.021 (inactive),0.05 (inactive),-0.039 (inactive),-0.024 (inactive),-0.033 (inactive),-0.056 (inactive),0.04 (inactive),0.008 (inactive),0.373 (inactive),-0.012 (inactive),0.066 (inactive),-0.128 (inactive),0.044 (inactive)
FUCA1 (UniProt P04066),0.019 (inactive),-0.079 (inactive),0.031 (inactive),-0.049 (inactive),0.007 (inactive),0 (inactive),-0.007 (inactive),-0.044 (inactive),0.021 (inactive),-1.16 (active),-0.001 (inactive),-0.011 (inactive),-0.01 (inactive),-0.009 (inactive),-0.014 (inactive),-0.054 (inactive),-0.001 (inactive),-0.008 (inactive),-0.007 (inactive),0.011 (inactive)
GYG1 (UniProt P46976),-0.223 (inactive),-0.037 (inactive),-0.15 (inactive),0.018 (inactive),-0.057 (inactive),-0.12 (inactive),0.072 (inactive),0.09 (inactive),0.072 (inactive),0.237 (inactive),0.035 (inactive),0.635 (active),-0.012 (inactive),0.052 (inactive),-0.297 (inactive),-0.06 (inactive),-0.009 (inactive),-0.104 (inactive),-0.12 (inactive),-0.11 (inactive)
HIKESHI (UniProt Q53FT3),-0.007 (inactive),0.067 (inactive),0.182 (inactive),-0.023 (inactive),0.101 (inactive),-0.033 (inactive),0.023 (inactive),-0.021 (inactive),-0.013 (inactive),-0.003 (inactive),0.02 (inactive),-0.062 (inactive),0.018 (inactive),0.079 (inactive),0.009 (inactive),0.043 (inactive),-0.043 (inactive),0.025 (inactive),0.192 (inactive),0.065 (inactive)
GEMIN5 (UniProt Q8TEQ6),-0.004 (inactive),-0.047 (inactive),0.038 (inactive),0.02 (inactive),-0.006 (inactive),-0.082 (inactive),0.016 (inactive),0.055 (inactive),-0.001 (inactive),0.015 (inactive),0.065 (inactive),-0.046 (inactive),-0.315 (active),-0.099 (inactive),-0.127 (inactive),0.006 (inactive),-0.049 (inactive),0.043 (inactive),-0.088 (inactive),-0.021 (inactive)
HNRNPF (UniProt P52597),-0.016 (inactive),-0.152 (inactive),0.047 (inactive),-0.004 (inactive),-0.061 (inactive),-0.07 (inactive),0.071 (inactive),0.119 (inactive),-0.03 (inactive),-0.013 (inactive),0.056 (inactive),-0.106 (inactive),-0.178 (inactive),-0.15 (inactive),-0.066 (inactive),0.024 (inactive),-0.051 (inactive),-0.022 (inactive),-0.092 (inactive),-0.057 (inactive)

# Reference: the supplement of paper PMC10849652
